Consider 12 compounds from PubChem BioAssay (Tox21).

The structures appear in SMILES notation. A number with no mark means an inactive call. Inconclusive results are not listed. Active and inactive are the calls of the source. Unless noted, calls follow the shape of the dose curve; as a rule, active = well fitted curve in the direction sought with a large enough effect in the repeat runs; inconclusive = weak or mixed curves; inactive = no such curve, though single readings can be large; an effect the other way counts as inactive or inconclusive.

Experiment [1] in a line: A CellTox Green Cytotoxicity Assay to monitor cytotoxicity in HepG2 cells - 32 hour (AID 1224883). Also: nearly all actives have a fitted effect of over 50% in size. The procedure, abridged:
(§1)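 HepG2 cells, 600/well, preincubated 5 h with CellTox Green dye, then exposed to Tox21 compounds in DMSO at 37 C for up to 40 h. Dead-cell DNA fluorescence read at the indicated time point.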

Experiment [2] in a line: A CellTox Green Cytotoxicity Assay to monitor cytotoxicity in HEK293 cells - 8 hour (AID 1224884). Also: nearly all actives have a fitted effect of over 35% in size. The procedure, abridged:
(§2)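 HEK293 cells, 600/well, were preincubated 5 hours and then exposed to compounds at 37 C for up to 40 hours. A cell-impermeant cyanine dye staining dead-cell DNA was read by fluorescence at 0, 8, 16, 24, 32 and 40 h time points.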

Experiment [3] can be described thus: qHTS RealTime-Glo MT Cell Viability Assay in HEK293 cells - 24 hour (AID 1224886). Also: nearly all actives have a fitted effect of over 50% in size. Also: potency is read from the fitted curve at half-maximal effect. The procedure, abridged: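 Quantitative high-throughput screen of the Tox21 10K library in HEK293: cells and RealTime-Glo reagents plated together, compound added at 5 h, luminescence monitored through 40 h at 37 C.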
Experiment [4] in a line: qHTS RealTime-Glo MT Cell Viability Assay in HEK293 cells - 8 hour (AID 1224887). Also: top concentration of the series differs between compounds; nearly all actives have a fitted effect of over 50% in size. The procedure, abridged:
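600 cells/well were plated with the nonlytic NanoLuc/prosubstrate reagent, pre-incubated 5 h, then given 23 nL of compound in DMSO. Incubation at 37 C for 40 h, with luminescence from viable-cell-reduced substrate read repeatedly from 0 h.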

Experiment [5] in a line: A CellTox Green Cytotoxicity Assay to monitor cytotoxicity in HEK293 cells - 16 hour (AID 1224888). Also: nearly all actives have a fitted effect of over 35% in size. Also: potency is read from the fitted curve at half-maximal effect. The procedure, abridged: as §2
Experiment [6] in a line: qHTS RealTime-Glo MT Cell Viability Assay in HepG2 cells - 0 hour (AID 1224889). Also: nearly all actives have a fitted effect of over 50% in size. Also: potency is read from the fitted curve at half-maximal effect. The essentials: (§3)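 Compound treatment began 5 h after plating HepG2 cells (600/well) with NanoLuc luciferase and prosubstrate. Plates stayed at 37 C for 40 h; luminescence was captured at six time points, 0 h through 40 h.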
For orientation: In qHTS, concentration-response curves come from the screen itself.

Experiment [7] can be described thus: A CellTox Green Cytotoxicity Assay to monitor cytotoxicity in HepG2 cells - 8 hour (AID 1224890). Also: nearly all actives have a fitted effect of over 45% in size. The procedure, abridged:
as §1

A short description of experiment [8]: qHTS assay to identify small molecule antagonists of the estrogen receptor alpha (ER-alpha) signaling pathway using the BG1 cell line in the presence of 0.1 nM 17-beta-estradiol - cell viability counter screen (AID 1259241). Also: nearly all actives have a fitted effect of over 40% in size. The essentials:
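In this screen, hormone-deprived VM7Luc4E2 cells were seeded at 4,000 per well, dosed with compound and 0.1 nM estradiol final, and incubated 22 hr at 37C and 5% CO2; fluorogenic live-cell protease signal reported viability.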

A short description of experiment [9]: qHTS assay to identify small molecule antagonists of the androgen receptor (AR) signaling pathway using the MDA cell line in the presence of 0.5 nM R1881 - cell viability counter screen (AID 1259242). Also: nearly all actives have a fitted effect of over 45% in size. The procedure, abridged: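 MDA-kb2 cells (MMTV-luciferase, AR/GR responsive) were treated with compounds plus 0.5 nM R1881 (final) for 16 hr at 37C, 0% CO2. Viability was then read in the same wells as live-cell protease fluorescence (CellTiter-Fluor, 30 min).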

In experiment [10] the target is Androgen receptor (Homo sapiens) (UniProt P10275). The experiment can be described thus: qHTS assay to identify small molecule antagonists of the androgen receptor (AR) signaling pathway using the MDA cell line in the presence of 0.5 nM R1881 (AID 1259243). Also: nearly all actives have a fitted effect of over 50% in size. The procedure, abridged:
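MDA-kb2 cells (MMTV-luciferase, responsive to AR and GR) at 3,000/well, rested 5 h at 37C, 0% CO2, then given compounds plus 0.5 nM R1881 (final) for 16 hr. Luciferase read with ONE-Glo after 30 min at room temperature.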

Experiment [11] is described as follows: qHTS assay to identify small molecule HDAC inhibitors (AID 1259364). Also: top concentration of the series differs between compounds; nearly all actives have a fitted effect of over 45% in size. The essentials: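 Wild-type HCT-116 cells, plated overnight at 37 C, exposed to compounds 2 hr at 37 C; luminogenic HDAC-Glo substrate then added 30 min at room temperature. Luminescence reports relative endogenous class I/II HDAC activity.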
Experiment [12] is described as follows: qHTS assay to identify small molecule HDAC inhibitors - cell viability counter screen (AID 1259365). The procedure, abridged:
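Measured quantity is CellTiter-Glo luminescence from wild-type HCT-116 cells after compound incubation of 2hr at 37C, 5% CO2; reagent developed 30min at room temperature.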

Experiment [13] in a line: qHTS assay to identify small molecule agonists of the sonic hedgehog signaling (Shh) pathway - cell viability counter screen (AID 1259366). Also: nearly all actives have a fitted effect of over 50% in size. The procedure, abridged:
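In quantitative high-throughput format, 3T3 Gli1-Luc cells were exposed to compounds for 24hr and multiplexed for viability using CellTiter-Fluor, incubated 1hr at 37C before the fluorescence read.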

The nature of experiment [14]: qHTS assay to identify small molecule antagonists of the sonic hedgehog signaling (Shh) pathway - cell viability counter screen (AID 1259367). Also: nearly all actives have a fitted effect of over 55% in size. The essentials:
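Using CellTiter-Fluor, viability of Gli1-Luc reporter 3T3 cells is read by fluorescence in the wells used for the Shh luciferase assay. Treatment lasts 23 hr with conditioned medium, then reagent 1 hr at 37C.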

Experiment [15] is described as follows: qHTS assay to identify small molecule agonists of the sonic hedgehog signaling (Shh) pathway (AID 1259368; calls by dose curve;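 also: NIH/3T3-derived 3T3Gli1-Luc cells carrying a stable Gli1-driven firefly luciferase reporter; series mostly up to about 92 µM; nearly all actives have a fitted effect of over 15% in size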). The procedure, abridged:
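NIH/3T3-derived 3T3Gli1-Luc cells with stably integrated Gli1-driven firefly luciferase, 2,000 cells/well, compounds added after 4 hr. Incubated 24 hr at 37C, 5% CO2; luminescence read after 30 min with luciferase reagent at room temperature.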

Experiment [16] is described as follows: qHTS assay to identify small molecule antagonists of the sonic hedgehog signaling (Shh) pathway (AID 1259369; calls by dose curve; also: nearly all actives have a fitted effect of over 45% in size; also: potency is read from the fitted curve at half-maximal effect). The procedure, abridged: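 NIH/3T3-derived Gli1-Luc reporter cells plated 4 h, dosed with compound, then stimulated with conditioned medium for 24 h at 37 C. Firefly luciferase luminescence read after 30 min with detection reagent at room temperature.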

Experiment [17] in a line: qHTS RealTime-Glo MT Cell Viability Assay in HepG2 cells - 16 hour (AID 1224885). Also: nearly all actives have a fitted effect of over 50% in size. The procedure, abridged:
as §3

Experiment [18] deals with Estrogen receptor (Homo sapiens) (UniProt P03372). The experiment can be described thus: qHTS assay to identify small molecule antagonists of the estrogen receptor alpha (ER-alpha) signaling pathway using the BG1 cell line in the presence of 0.1 nM 17-beta-estradiol (AID 1259244). Also: nearly all actives have a fitted effect of over 50% in size. The essentials:
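VM7Luc4E2 cells (endogenous full-length ER-alpha, 4×ERE-luciferase), kept 5 days in phenol red-free, charcoal-stripped FBS medium; 4,000 cells/well. Compounds added with 0.1 nM (final) 17beta-estradiol, 22 hr at 37C; luminescence read with ONE-Glo after 30 min.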

Experiment [19] in a line: qHTS assay to identify small molecule phospholipidosis (PLD) inducers (AID 1259344; active = well fitted curve in the direction sought with a large enough effect; an effect the other way counts as inactive or inconclusive; also: potency is read from the fitted curve at half-maximal effect). The essentials: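 Fluorescent phospholipid staining (LipidTOX Red) measured by automated microscopy in fixed HepG2 cells after 24 h treatment; nuclei counterstained with Hoechst 33342; amiodarone as reference inducer.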

Androgen receptor (Homo sapiens), sequence (P10275 whole entry, looked up): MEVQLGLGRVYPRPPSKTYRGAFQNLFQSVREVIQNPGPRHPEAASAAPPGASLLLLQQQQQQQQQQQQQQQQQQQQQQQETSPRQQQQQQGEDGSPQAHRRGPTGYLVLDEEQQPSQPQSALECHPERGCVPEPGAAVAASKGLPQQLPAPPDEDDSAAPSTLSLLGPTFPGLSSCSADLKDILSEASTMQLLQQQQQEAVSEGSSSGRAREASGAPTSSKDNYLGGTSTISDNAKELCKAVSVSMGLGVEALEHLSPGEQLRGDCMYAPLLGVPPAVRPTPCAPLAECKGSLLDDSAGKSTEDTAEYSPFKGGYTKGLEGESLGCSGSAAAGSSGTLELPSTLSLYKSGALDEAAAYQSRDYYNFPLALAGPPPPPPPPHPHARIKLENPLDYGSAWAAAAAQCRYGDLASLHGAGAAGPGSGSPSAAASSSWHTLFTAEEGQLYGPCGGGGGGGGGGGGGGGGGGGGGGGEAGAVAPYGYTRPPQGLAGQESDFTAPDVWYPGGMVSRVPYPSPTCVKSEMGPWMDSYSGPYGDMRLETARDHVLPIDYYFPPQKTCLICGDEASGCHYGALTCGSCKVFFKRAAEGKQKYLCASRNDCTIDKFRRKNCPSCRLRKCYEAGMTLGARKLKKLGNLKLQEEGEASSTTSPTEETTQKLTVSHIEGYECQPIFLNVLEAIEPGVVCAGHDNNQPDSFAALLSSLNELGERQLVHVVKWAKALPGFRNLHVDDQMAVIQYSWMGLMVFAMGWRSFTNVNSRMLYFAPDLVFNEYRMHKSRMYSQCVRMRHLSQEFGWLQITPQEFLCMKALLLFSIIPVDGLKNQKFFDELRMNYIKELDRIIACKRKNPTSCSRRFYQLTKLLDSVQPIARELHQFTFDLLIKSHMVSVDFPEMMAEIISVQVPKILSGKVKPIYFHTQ
Estrogen receptor (Homo sapiens), sequence (P03372 whole entry, looked up): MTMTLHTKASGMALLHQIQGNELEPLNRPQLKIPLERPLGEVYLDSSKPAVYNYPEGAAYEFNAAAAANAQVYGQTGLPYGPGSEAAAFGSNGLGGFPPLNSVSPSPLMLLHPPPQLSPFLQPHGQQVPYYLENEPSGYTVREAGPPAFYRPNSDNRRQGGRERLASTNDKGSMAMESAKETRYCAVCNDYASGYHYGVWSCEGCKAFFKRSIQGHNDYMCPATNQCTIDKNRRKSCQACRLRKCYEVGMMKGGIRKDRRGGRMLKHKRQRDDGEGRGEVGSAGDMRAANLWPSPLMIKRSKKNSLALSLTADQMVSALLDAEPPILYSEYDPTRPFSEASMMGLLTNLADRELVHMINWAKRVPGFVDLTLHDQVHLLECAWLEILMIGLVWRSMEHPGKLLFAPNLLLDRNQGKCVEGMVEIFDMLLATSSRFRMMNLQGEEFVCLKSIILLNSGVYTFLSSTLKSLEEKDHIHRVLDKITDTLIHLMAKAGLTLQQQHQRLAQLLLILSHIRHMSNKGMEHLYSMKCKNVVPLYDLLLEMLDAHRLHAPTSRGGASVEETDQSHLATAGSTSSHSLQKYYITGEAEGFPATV

For `O=C(NS(=O)(=O)/C=C/c1cccs1)c1ccc(F)cc1Br`, the Potency entry in experiment [1], in experiment [2], in experiment [3], in experiment [4], in [5] and in [7] was “inactive” in each case. Further, the Potency result in [8], in [9], in experiment [10], in experiment [11], in [13] and in experiment [14] was “inactive” each time. Further, the Potency result in experiment [16] was “inactive”. For the same compound, the Potency in experiment [6] is 15.5 µM (active). The result in experiment [12] and in experiment [15] was inactive.
With `O=CNc1ccccc1`, the Potency entry in experiment [1], in experiment [2], in experiment [17], in [3], in [4] and in experiment [5] was “inactive” each time. The Potency result in experiment [6], in [7], in [8], in [9], in experiment [11] and in experiment [13] was “inactive” throughout. For the same compound, the Potency result in [14] and in [16] was “inactive” each time. The call in experiment [12] and in experiment [15] was inactive.
Turning to `CC(=O)/C(C)=C/C1C(C)=CCCC1(C)C` (stereo unspecified), the Potency entry in [2], in [17], in experiment [4], in experiment [6], in experiment [7] and in experiment [8] was “inactive” in each case. Moreover, the Potency entry in experiment [9], in [18], in experiment [11], in experiment [13], in experiment [14] and in experiment [16] was “inactive” in each case. The Potency in [5] is 15.5 µM (active). The compound was called inactive in experiment [12] and in [15].
Regarding `Nc1nc(N)c(-c2ccccc2)s1`, the Potency result in experiment [1], in experiment [2], in experiment [17], in experiment [3], in experiment [4] and in [5] was “inactive” in each case. In addition, the Potency result in [6], in experiment [7], in experiment [8], in experiment [9], in experiment [19] and in experiment [11] was “inactive” throughout. The Potency entry in [13], in experiment [14] and in experiment [16] was “inactive” throughout. Moreover, the call in [12] and in experiment [15] was inactive.
With `NC(=S)N/N=C/c1cccnc1`, the Potency entry in experiment [1], in [17], in experiment [3], in [4], in [5] and in experiment [6] was “inactive” in each case. For the same compound, the Potency entry in experiment [7], in experiment [9], in experiment [10], in experiment [19], in experiment [11] and in experiment [13] was “inactive” in each case. Also, the Potency result in [14] and in experiment [16] was “inactive” each time. For the same compound, the call in experiment [12] and in experiment [15] was inactive.
Regarding `Cc1cc(CC(=O)O)c(C)n1-c1ccc(Cl)cc1`, the Potency result in [1], in experiment [2], in experiment [17], in experiment [4], in [5] and in experiment [6] was “inactive” throughout. Besides, the Potency result in experiment [7], in [8], in experiment [9], in [19], in [11] and in experiment [13] was “inactive” throughout. Besides, in experiment [14], the Potency result is “inactive”. The outcome in [12] and in experiment [15] was inactive.
Regarding `O=S1(=O)c2cccc3cccc(c23)N1CCCN1CCN(c2ccc(F)cc2)CC1`, the Potency entry in experiment [1], in experiment [2], in experiment [17], in [3], in experiment [4] and in experiment [5] was “inactive” each time. Besides, the Potency entry in experiment [6], in [9], in experiment [19], in experiment [11], in experiment [13] and in [14] was “inactive” each time. Also, the Potency entry in experiment [16] is “inactive”. The compound was classed as inactive in experiment [12] and in experiment [15].
With `COc1ccc([C@@H]2Sc3ccccc3N(CCN(C)C)C(=O)[C@@H]2OC(C)=O)cc1`, the Potency entry in experiment [1], in experiment [17], in [3], in experiment [4], in experiment [5] and in [6] was “inactive” throughout. For the same compound, the Potency result in experiment [7], in experiment [8], in experiment [9], in [19], in [11] and in [13] was “inactive” each time. The Potency result in [14] and in experiment [16] was “inactive” in each case. For the same compound, the result in experiment [12] and in [15] was inactive.
For the compound `O=C1[C@H](CC[C@H](O)c2ccc(F)cc2)[C@@H](c2ccc(O)cc2)N1c1ccc(F)cc1`, the Potency result in experiment [1], in [2], in [17], in experiment [5], in experiment [6] and in [7] was “inactive” throughout. Further, the Potency entry in experiment [8], in [9], in experiment [19], in experiment [11], in [14] and in experiment [16] was “inactive” throughout. Also, the Potency in [3] is 23.9 µM (active). The compound was called inactive in [12] and in [15].
For `C1CCC2OC2C1` (stereo unspecified), the Potency entry in experiment [1], in experiment [2], in [4], in [5], in experiment [6] and in experiment [7] was “inactive” in each case. For the same compound, the Potency result in experiment [8], in [9], in [10], in experiment [18], in experiment [11] and in [13] was “inactive” in each case. In experiment [16], the Potency entry is “inactive”. The outcome in experiment [12] and in [15] was inactive.
In the case of `CN1CCN(C2=Nc3ccccc3Sc3ccc(Cl)cc32)CC1`, the Potency result in [1], in experiment [2], in [3], in experiment [4], in experiment [5] and in experiment [6] was “inactive” throughout. Also, the Potency entry in [7], in [8], in experiment [9], in [10], in [11] and in experiment [13] was “inactive” each time. Also, the Potency result in [16] was “inactive”. Besides, in [19], the Potency was 11.2 µM (active). Also, the call in experiment [12] and in experiment [15] was inactive.
For the compound `C=CC(=O)OCCOC(=O)CCC(=O)O`, the Potency result in experiment [1], in experiment [2], in experiment [17], in experiment [4], in experiment [5] and in experiment [6] was “inactive” each time. Also, the Potency result in experiment [7], in experiment [8], in experiment [9], in experiment [11] and in [13] was “inactive” each time. In addition, the outcome in experiment [12] and in [15] was inactive. Also, the Potency in [16] was 61.1 µM (active).
